# Measured values taken from publication PMC7862700, “An all-to-all approach to the identification of sequence-specific readers for epigenetic DNA modifications on cytosine”.
# How the values were obtained:
# Test in all cases: DAPPL (digital affinity profiling via proximity ligation, sequencing); 10 mM Tris-HCl pH 7.5, 50 mM NaCl, 1 mM DTT, 4% glycerol, room temperature, 30 min; GST-TFs on glutathione beads, 16-mer random dsDNA library, 0.1% formaldehyde crosslink after washing; high values mean tight binding
# [1] = molecular target: T1, FLI1 (Homo sapiens, UniProt Q01543 1-452); conditions: protein: recombinant; tags: N-terminal GST; dsDNA, one strand shown
# T1 sequence: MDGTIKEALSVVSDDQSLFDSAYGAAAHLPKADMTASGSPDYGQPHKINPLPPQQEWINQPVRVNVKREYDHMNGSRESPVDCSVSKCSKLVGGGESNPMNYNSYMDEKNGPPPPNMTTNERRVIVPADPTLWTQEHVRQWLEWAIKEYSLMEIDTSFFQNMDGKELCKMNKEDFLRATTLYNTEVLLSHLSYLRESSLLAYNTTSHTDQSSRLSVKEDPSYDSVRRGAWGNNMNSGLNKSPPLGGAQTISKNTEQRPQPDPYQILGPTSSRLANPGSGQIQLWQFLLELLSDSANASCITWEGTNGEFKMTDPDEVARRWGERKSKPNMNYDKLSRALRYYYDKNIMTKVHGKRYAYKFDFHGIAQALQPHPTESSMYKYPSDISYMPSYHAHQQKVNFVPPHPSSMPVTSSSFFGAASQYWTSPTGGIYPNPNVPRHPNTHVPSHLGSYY
# How it was run: (§1)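 In yeast, human transcription factors were expressed with a GST fusion, then pulled down on glutathione beads and given DNA barcodes. Pooled with a tag-only sample, they were exposed to 200 nmole of a 16-mer random double-stranded DNA library (Tris/NaCl/DTT/glycerol buffer, room temperature, 30 min), washed, crosslinked with 0.1% formaldehyde, proximity-ligated using BsaI/T4 ligase for 1 h at 37 °C, PCR-amplified and read on an Illumina NextSeq500. Each hexamer's frequency of reads for a factor, divided by the matching frequency for the tag-only sample, gives the binding signal.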
# [2] = molecular target: T2, ELK1 (Homo sapiens, UniProt P19419 1-428); conditions: protein: recombinant; tags: N-terminal GST; dsDNA, one strand shown
# T2 sequence: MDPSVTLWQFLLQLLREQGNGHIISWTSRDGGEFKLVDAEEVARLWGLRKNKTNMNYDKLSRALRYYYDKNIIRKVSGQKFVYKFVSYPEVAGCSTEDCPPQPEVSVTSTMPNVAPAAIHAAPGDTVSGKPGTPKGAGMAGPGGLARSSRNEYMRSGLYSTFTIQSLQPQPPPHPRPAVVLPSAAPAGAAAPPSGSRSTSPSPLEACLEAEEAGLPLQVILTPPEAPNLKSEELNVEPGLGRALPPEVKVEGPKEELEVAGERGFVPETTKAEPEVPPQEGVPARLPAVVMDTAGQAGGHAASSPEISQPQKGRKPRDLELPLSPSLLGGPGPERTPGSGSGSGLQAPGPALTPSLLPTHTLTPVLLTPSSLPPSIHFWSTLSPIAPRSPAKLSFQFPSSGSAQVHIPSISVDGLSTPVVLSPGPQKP
# How it was run: as §1
# [3] = molecular target: T3, GABPA (Homo sapiens, UniProt Q06546 1-454); conditions: protein: recombinant; tags: N-terminal GST; dsDNA, one strand shown
# T3 sequence: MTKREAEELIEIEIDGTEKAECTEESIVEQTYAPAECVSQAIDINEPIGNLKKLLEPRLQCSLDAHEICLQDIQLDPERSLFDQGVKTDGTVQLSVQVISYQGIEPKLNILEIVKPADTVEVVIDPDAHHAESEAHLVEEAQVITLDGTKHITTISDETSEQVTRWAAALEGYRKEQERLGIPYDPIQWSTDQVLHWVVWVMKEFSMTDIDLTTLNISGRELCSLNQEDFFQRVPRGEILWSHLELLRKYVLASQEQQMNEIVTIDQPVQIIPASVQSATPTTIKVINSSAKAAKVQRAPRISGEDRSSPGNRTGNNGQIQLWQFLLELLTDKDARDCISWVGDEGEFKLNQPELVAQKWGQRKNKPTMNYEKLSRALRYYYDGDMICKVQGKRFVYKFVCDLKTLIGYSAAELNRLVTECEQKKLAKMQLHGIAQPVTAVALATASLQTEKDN
# How it was run: as §1
# [4] = molecular target: T4, ERG (Homo sapiens, UniProt P11308 1-479); conditions: protein: recombinant; tags: N-terminal GST; dsDNA, one strand shown
# T4 sequence: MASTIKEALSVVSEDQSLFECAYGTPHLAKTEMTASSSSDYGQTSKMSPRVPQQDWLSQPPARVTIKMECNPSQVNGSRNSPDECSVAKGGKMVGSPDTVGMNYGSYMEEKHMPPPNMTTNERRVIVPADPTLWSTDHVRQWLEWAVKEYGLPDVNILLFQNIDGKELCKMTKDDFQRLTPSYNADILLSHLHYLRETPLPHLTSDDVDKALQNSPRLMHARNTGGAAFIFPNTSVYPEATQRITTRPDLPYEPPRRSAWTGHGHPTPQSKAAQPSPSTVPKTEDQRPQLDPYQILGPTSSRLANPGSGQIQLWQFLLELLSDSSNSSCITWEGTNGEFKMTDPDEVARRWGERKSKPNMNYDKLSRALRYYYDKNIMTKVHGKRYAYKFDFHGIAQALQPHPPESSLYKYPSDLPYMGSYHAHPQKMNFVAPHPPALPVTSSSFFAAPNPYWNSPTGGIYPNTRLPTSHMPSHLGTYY
# How it was run: as §1
# [5] = molecular target: ELF1 (Homo sapiens, UniProt P32519 1-619); conditions: protein: recombinant; tags: N-terminal GST; dsDNA, one strand shown
# How it was run: as §1
# [6] = molecular target: T5, EHF (Homo sapiens, UniProt Q9NZC4 1-300); conditions: protein: recombinant; tags: N-terminal GST; dsDNA, one strand shown
# T5 sequence: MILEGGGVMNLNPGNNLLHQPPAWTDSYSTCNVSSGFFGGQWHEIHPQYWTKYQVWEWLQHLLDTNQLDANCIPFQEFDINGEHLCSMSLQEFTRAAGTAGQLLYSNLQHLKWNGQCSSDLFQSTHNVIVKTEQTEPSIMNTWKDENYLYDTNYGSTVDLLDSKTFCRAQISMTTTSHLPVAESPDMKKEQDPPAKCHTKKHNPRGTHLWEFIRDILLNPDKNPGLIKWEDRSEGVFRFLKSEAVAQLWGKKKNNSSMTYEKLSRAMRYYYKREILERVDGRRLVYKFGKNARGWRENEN
# How it was run: as §1
# [7] = molecular target: SPI1 (Homo sapiens, UniProt P17947 1-270); conditions: protein: recombinant; tags: N-terminal GST; dsDNA, one strand shown
# How it was run: as §1
# [8] = molecular target: SPIB (Homo sapiens, UniProt Q01892 1-262); conditions: protein: recombinant; tags: N-terminal GST; dsDNA, one strand shown
# How it was run: as §1
# [9] = molecular target: T6, ELK3 (Homo sapiens, UniProt P41970 1-407); conditions: protein: recombinant; tags: N-terminal GST; dsDNA, one strand shown
# T6 sequence: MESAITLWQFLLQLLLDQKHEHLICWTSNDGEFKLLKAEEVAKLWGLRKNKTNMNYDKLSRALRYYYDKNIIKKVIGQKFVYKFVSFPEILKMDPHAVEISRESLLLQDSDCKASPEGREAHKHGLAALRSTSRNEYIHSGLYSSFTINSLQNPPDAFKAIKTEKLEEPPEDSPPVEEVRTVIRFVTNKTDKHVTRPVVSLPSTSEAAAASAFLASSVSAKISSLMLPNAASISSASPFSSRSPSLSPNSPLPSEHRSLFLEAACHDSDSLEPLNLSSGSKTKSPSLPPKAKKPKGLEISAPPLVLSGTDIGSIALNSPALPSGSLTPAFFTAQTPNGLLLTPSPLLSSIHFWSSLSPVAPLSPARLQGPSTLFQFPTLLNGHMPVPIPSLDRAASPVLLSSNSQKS
# How it was run: as §1
# [10] = molecular target: T7, FEV (Homo sapiens, UniProt Q99581 1-238); conditions: protein: recombinant; tags: N-terminal GST; dsDNA, one strand shown
# T7 sequence: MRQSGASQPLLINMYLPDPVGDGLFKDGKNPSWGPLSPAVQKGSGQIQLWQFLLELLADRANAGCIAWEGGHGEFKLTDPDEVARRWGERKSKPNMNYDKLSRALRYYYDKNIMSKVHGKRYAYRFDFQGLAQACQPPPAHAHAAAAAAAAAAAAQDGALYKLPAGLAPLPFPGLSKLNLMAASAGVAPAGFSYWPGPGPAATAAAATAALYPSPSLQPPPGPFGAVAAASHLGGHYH
# How it was run: as §1
# [11] = molecular target: ETV5 (Homo sapiens, UniProt P41161 1-510); conditions: protein: recombinant; tags: N-terminal GST; dsDNA, one strand shown
# How it was run: as §1
# [12] = molecular target: HSF1 (Homo sapiens, UniProt Q00613 1-529); conditions: protein: recombinant; tags: N-terminal GST; chain copies: 3; dsDNA, one strand shown
# How it was run: as §1
# [13] = molecular target: T8, SPIC (Homo sapiens, UniProt Q8N5J4 1-248); conditions: protein: recombinant; tags: N-terminal GST; dsDNA, one strand shown
# T8 sequence: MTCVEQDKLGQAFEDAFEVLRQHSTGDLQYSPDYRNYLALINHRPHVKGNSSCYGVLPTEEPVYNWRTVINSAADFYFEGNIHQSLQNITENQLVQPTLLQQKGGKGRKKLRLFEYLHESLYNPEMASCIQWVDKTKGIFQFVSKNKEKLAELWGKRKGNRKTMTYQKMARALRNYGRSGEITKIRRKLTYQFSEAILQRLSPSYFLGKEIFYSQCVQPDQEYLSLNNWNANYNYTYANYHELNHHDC
# How it was run: as §1
# [14] = molecular target: ELF4 (Homo sapiens, UniProt Q99607 1-663); conditions: protein: recombinant; tags: N-terminal GST; dsDNA, one strand shown
# How it was run: as §1
# [15] = molecular target: T9, ELK4 (Homo sapiens, UniProt P28324-2 1-405); conditions: protein: recombinant; tags: N-terminal GST; dsDNA, one strand shown
# T9 sequence: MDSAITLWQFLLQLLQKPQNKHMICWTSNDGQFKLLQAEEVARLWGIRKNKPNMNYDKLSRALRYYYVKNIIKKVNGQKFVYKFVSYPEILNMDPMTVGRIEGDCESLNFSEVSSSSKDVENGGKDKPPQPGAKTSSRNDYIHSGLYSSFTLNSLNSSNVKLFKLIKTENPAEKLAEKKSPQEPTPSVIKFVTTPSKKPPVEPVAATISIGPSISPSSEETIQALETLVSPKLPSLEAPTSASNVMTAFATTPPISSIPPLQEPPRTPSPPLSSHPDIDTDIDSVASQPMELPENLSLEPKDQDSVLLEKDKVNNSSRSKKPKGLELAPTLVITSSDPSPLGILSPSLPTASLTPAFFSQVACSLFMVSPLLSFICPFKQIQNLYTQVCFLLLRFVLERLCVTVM
# How it was run: as §1
# [16] = molecular target: T10, ETV2 (Homo sapiens, UniProt O00321 1-342); conditions: protein: recombinant; tags: N-terminal GST; dsDNA, one strand shown
# T10 sequence: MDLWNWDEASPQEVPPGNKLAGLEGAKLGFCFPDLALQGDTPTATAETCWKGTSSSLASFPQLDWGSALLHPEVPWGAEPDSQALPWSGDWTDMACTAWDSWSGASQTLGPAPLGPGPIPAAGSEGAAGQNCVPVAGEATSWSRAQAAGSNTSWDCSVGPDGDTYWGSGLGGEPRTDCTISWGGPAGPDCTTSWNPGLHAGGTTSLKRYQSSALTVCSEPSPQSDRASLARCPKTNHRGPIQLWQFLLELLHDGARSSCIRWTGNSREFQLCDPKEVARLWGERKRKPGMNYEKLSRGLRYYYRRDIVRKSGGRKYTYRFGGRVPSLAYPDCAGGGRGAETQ
# How it was run: as §1
# [17] = molecular target: T11, ELF3 (Homo sapiens, UniProt P78545 1-371); conditions: protein: recombinant; tags: N-terminal GST; dsDNA, one strand shown
# T11 sequence: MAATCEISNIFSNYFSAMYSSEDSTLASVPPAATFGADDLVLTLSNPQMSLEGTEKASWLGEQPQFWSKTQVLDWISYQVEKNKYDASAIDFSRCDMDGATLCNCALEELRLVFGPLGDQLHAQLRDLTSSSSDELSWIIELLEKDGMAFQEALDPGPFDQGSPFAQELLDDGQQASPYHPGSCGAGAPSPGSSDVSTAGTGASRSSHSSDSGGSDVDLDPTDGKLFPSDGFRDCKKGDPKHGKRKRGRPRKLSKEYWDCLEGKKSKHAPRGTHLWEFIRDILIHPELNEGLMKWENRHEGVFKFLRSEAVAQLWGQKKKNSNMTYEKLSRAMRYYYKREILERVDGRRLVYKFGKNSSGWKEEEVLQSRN
# How it was run: as §1
# [18] = molecular target: CRX (Homo sapiens, UniProt O43186 1-299); conditions: protein: recombinant; tags: N-terminal GST; dsDNA, one strand shown
# How it was run: as §1
# [19] = molecular target: ETV1 (Homo sapiens, UniProt P50549 1-477); conditions: protein: recombinant; tags: N-terminal GST; dsDNA, one strand shown
# How it was run: as §1
# Chain of ETV5 (P41161 whole entry): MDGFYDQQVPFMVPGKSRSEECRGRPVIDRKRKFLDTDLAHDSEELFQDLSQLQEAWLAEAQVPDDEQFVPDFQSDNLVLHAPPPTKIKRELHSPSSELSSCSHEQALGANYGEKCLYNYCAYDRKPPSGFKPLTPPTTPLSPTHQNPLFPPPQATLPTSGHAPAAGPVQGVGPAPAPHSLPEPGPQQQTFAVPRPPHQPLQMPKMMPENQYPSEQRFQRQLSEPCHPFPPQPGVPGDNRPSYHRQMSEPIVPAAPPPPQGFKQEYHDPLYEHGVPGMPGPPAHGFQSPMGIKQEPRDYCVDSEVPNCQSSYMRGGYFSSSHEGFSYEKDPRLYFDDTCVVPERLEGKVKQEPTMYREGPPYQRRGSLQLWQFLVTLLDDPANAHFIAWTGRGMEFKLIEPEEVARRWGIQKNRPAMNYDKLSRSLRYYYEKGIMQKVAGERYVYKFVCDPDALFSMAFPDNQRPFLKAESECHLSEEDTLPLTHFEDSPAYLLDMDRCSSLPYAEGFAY
# Chain of ETV1 (P50549 whole entry): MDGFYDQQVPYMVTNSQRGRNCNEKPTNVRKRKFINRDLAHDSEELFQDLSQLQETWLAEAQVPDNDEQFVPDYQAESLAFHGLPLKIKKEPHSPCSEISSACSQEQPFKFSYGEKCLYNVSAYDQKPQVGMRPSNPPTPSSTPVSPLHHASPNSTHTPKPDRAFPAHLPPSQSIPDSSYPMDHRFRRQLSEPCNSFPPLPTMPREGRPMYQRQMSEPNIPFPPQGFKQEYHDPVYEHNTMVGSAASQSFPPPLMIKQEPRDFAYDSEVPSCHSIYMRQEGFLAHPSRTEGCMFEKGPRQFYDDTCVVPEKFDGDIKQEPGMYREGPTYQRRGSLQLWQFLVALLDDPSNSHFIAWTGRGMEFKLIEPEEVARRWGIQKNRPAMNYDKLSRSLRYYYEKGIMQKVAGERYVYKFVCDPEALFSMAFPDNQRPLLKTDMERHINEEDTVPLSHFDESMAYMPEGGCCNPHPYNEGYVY
# Chain of CRX (O43186 whole entry): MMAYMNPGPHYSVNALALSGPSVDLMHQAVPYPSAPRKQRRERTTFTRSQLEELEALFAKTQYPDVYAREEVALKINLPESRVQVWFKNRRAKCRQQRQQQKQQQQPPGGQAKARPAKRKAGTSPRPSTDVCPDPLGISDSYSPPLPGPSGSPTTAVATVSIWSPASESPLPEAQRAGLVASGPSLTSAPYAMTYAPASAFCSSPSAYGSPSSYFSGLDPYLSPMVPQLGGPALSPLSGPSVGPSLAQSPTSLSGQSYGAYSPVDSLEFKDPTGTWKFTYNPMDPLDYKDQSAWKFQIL
# Chain of SPIB (Q01892 whole entry): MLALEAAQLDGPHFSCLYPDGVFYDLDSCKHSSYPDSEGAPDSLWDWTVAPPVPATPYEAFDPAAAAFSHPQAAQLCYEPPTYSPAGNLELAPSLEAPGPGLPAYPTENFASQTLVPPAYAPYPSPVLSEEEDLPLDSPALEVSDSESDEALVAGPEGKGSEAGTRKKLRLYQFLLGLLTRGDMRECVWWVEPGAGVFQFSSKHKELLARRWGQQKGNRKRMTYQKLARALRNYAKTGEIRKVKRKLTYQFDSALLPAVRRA
# Chain of HSF1 (Q00613 whole entry): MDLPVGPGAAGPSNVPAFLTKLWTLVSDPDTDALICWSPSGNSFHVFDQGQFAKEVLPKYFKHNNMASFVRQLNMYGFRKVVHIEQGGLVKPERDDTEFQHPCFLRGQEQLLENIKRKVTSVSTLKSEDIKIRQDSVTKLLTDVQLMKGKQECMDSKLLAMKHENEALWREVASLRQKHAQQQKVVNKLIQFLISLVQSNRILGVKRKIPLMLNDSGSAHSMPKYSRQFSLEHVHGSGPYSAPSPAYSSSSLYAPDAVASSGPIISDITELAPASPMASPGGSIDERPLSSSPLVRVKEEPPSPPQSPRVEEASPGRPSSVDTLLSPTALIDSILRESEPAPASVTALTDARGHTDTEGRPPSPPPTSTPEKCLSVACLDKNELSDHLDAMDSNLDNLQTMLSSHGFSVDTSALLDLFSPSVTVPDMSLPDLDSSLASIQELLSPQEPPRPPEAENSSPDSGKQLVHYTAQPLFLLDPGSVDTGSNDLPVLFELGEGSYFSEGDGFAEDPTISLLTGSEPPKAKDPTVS
# Chain of ELF1 (P32519 whole entry): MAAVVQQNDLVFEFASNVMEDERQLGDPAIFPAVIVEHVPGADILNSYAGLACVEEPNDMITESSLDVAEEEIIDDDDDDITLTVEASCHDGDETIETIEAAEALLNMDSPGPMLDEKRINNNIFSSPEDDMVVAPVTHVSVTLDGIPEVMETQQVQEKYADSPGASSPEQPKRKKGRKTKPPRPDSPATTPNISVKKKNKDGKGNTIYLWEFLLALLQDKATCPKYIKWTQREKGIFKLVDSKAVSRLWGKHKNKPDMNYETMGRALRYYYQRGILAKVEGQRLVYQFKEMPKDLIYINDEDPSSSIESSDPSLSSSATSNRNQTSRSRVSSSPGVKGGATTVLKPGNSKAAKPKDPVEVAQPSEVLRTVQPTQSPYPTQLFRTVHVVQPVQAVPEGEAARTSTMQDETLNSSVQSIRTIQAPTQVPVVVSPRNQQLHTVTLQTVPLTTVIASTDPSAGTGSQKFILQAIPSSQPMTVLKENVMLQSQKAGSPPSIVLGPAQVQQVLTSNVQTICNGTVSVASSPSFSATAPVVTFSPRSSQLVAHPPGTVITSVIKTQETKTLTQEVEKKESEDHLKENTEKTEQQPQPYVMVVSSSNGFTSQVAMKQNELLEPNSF
# Chain of ELF4 (Q99607 whole entry): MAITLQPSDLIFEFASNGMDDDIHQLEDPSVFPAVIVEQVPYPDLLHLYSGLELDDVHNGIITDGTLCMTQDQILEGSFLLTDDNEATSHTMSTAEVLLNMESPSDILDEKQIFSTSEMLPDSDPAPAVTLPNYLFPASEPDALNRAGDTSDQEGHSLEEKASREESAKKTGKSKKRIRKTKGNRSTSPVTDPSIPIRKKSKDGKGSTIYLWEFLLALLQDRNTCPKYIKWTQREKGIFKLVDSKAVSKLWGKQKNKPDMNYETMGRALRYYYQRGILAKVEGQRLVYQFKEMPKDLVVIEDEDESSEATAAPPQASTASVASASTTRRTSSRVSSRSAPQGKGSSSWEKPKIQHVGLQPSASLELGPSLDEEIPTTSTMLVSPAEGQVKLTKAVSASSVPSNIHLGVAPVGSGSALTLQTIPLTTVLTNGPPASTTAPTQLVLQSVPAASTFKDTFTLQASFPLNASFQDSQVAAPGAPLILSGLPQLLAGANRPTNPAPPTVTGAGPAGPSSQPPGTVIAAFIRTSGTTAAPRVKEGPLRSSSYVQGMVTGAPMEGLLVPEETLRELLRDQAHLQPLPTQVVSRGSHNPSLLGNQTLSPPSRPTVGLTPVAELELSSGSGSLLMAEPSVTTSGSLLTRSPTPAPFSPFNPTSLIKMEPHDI
sequence,measurement,setting,value
CCGAAC,binding signal,[1],"1.26 fold enrichment (6-mer frequency, TF over GST control)"
same,binding signal,[2],"1.21 fold enrichment (6-mer frequency, TF over GST control)"
same,binding signal,[3],"1.29 fold enrichment (6-mer frequency, TF over GST control)"
same,binding signal,[4],"1.21 fold enrichment (6-mer frequency, TF over GST control)"
same,binding signal,[5],"1.26 fold enrichment (6-mer frequency, TF over GST control)"
same,binding signal,[6],"1.32 fold enrichment (6-mer frequency, TF over GST control)"
same,binding signal,[7],"1.25 fold enrichment (6-mer frequency, TF over GST control)"
same,binding signal,[8],"1.2 fold enrichment (6-mer frequency, TF over GST control)"
same,binding signal,[9],"1.33 fold enrichment (6-mer frequency, TF over GST control)"
same,binding signal,[10],"1.25 fold enrichment (6-mer frequency, TF over GST control)"
same,binding signal,[11],"1.27 fold enrichment (6-mer frequency, TF over GST control)"
same,binding signal,[12],"1.54 fold enrichment (6-mer frequency, TF over GST control)"
same,binding signal,[13],"1.32 fold enrichment (6-mer frequency, TF over GST control)"
same,binding signal,[14],"1.26 fold enrichment (6-mer frequency, TF over GST control)"
same,binding signal,[15],"1.25 fold enrichment (6-mer frequency, TF over GST control)"
same,binding signal,[16],"1.36 fold enrichment (6-mer frequency, TF over GST control)"
same,binding signal,[17],"1.25 fold enrichment (6-mer frequency, TF over GST control)"
same,binding signal,[18],"1.17 fold enrichment (6-mer frequency, TF over GST control)"
same,binding signal,[19],"1.19 fold enrichment (6-mer frequency, TF over GST control)"
